Laboratory results published in PubChem BioAssay (Tox21).
Results filed as inconclusive are left out. Entries that show only a call come without a potency. Activity calls are given as the source filed them. The call rests on the fitted dose curve. Peptide text beside a SMILES is read from it.

Target: Beta-2 adrenergic receptor (Homo sapiens) (UniProt P07550)
Assay: Adrenergic beta2 receptor (ADRB2) small molecule agonists, cell-based qHTS assay (AID 1963593);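 further: CHO cells stably overexpressing human ADRB2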
How it was run: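 CHO cells stably over-expressing ADRB2 were plated overnight at 37C, then dosed with compounds plus a stimulation mix containing 100uM IBMX and 25uM Ro-20-1724 for 0.5hr at room temperature. cAMP was measured by HTRF competition, 1hr.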

Beta-2 adrenergic receptor (Homo sapiens), sequence (P07550 whole entry, looked up): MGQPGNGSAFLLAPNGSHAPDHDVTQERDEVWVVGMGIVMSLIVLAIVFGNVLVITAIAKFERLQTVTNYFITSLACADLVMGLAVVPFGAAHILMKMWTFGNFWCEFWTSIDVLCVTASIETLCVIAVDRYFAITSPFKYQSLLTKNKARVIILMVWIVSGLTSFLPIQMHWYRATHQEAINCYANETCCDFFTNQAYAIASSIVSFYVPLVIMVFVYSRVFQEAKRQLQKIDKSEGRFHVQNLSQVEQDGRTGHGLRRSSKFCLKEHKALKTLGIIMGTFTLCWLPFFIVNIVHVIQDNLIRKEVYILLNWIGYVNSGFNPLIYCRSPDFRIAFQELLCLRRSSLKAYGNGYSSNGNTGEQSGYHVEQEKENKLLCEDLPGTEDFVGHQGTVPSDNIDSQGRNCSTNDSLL

CCOC(=O)c1c(N)sc2c1CCN(Cc1ccccc1)C2
Potency: inactive

Cc1cccc(CN2CCN(C(c3ccccc3)c3ccc(Cl)cc3)CC2)c1 (stereo unspecified)
Potency: inactive

Cc1oc(-c2ccccc2)nc1CCOc1ccc(C[C@H](Nc2ccccc2C(=O)c2ccccc2)C(=O)O)cc1
Potency: inactive

CCCCC(CC)CN1C(=O)C2C3C=CC(C3)C2C1=O (stereo unspecified)
Potency: inactive

Cc1cc(C(C)(C)C)c(O)c(C)c1Cn1c(=O)n(Cc2c(C)cc(C(C)(C)C)c(O)c2C)c(=O)n(Cc2c(C)cc(C(C)(C)C)c(O)c2C)c1=O
Potency: inactive

Nc1ccc(S(=O)(=O)Nc2ccccc2)cc1
Potency: inactive

CCCS(=O)c1ccc2nc(NC(=O)OC)[nH]c2c1 (stereo unspecified)
Potency: inactive

CC(C)(C)c1cccc(O)c1
Potency: inactive

OCC(O)[C@@H](O)[C@H](O)[C@H](O)CO[C@H]1O[C@H](CO)[C@@H](O)[C@H](O)[C@H]1O (stereo partly specified)
Potency: inactive

Nc1c(Cl)cc(Cl)cc1Cl
Potency: inactive

CCN(CC)CCNC(=O)COc1ccc(Cl)cc1
Potency: inactive

c1ccc2c(CC3=NCCN3)cccc2c1
Potency: inactive

Nc1ccc(S(=O)(=O)NCc2ccccc2)cc1
Potency: inactive

CNc1c2c(nn1C)CCCC2
Potency: inactive

O=c1[nH]cnc2ccccc12
Potency: inactive

CCN(C(=O)c1cc(C)cc(OC[C@H](C)Nc2ccncc2)c1)C(C)C
Potency: inactive

CCOC(=O)C(=O)c1csc(NC=O)n1
Potency: inactive

COc1ccc([C@@H]2Sc3ccccc3N(CCN(C)C)C(=O)[C@@H]2OC(C)=O)cc1
Potency: inactive

NS(=O)(=O)c1cc(C(=O)O)cc(N2CCCC2)c1Oc1ccccc1
Potency: inactive

C=C1CC[C@H](O)C/C1=C\C=C1/CCC[C@]2(C)[C@@H]([C@H](C)CCCC(C)C)CC[C@@H]12
Potency: inactive

CC(=O)N[C@@H](CO)C(=O)N[C@@H](CC(=O)O)C(=O)N[C@@H](CCCCN)C(=O)N1CCC[C@H]1C(=O)O (Ac-SDKP-OH)
Potency: inactive

CCOC(=O)NNc1ccc(N(CC)CC(C)O)nn1 (stereo unspecified)
Potency: inactive

Cc1cc(C(C)(C)C)c(O)c(C)c1CC1=NCCN1
Potency: inactive

O=C(OCC(COC(=O)c1ccccc1)(COC(=O)c1ccccc1)COC(=O)c1ccccc1)c1ccccc1
Potency: inactive

CC(C)C[C@H](NC(=O)OCC1c2ccccc2-c2ccccc21)C(=O)O
Potency: inactive

NNc1nc(-c2ccc([N+](=O)[O-])cc2)cs1
Potency: inactive

CCCC[P+](C)(CCCC)CCCC
Potency: inactive

CC(C)NNC(=O)c1ccncc1
Potency: inactive

COC(=O)C1=C(C)NC(C)=C(C(=O)OCCN2CCN(C(c3ccccc3)c3ccccc3)CC2)C1c1cccc([N+](=O)[O-])c1 (stereo unspecified)
Potency: inactive

CCN1CCCC1CNC(=O)c1cc(S(=O)(=O)CC)c(N)cc1OC (stereo unspecified)
Potency: inactive

CCC(C(=O)OCCN1CCOC(c2ccccc2)C1C)c1ccccc1 (stereo unspecified)
Potency: inactive

C=CCSSCCC
Potency: inactive

CCOC(=O)C(=O)OCC
Potency: inactive

O=C(O)c1cccc(Cl)n1
Potency: inactive

CN(C)c1ccc(CCO)cc1
Potency: inactive

CCCCCCCCCOC(C)=O
Potency: inactive

CC(C)OC(=O)C(C(=O)OC(C)C)=C1SC=CS1
Potency: inactive

O=C1CCCCCCCCCCCCCC1
Potency: inactive

CCCCNS(=O)(=O)c1ccc(C)cc1
Potency: inactive

CN1CCCCC1CCN1c2ccccc2Sc2ccc(S(C)=O)cc21 (stereo unspecified)
Potency: inactive

C=C(C)C(=O)OCCCC
Potency: inactive
